Assay [1] in a line: viability loss in pontine glioma line – cell-based, SU-DIPG-XVII, MIPE5.0, CellTiter-Glo, qHTS, dose response (AID 1347060).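 On AC50: cells exposed to compound for 48 hours before viability readout.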 To be noted: CellTiter-Glo ATP luminescence. (In general: In ATP-based viability assays light output follows the ATP content of the culture.)
Assay [2] in a line: viability loss in pontine glioma line – cell-based, SU-DIPG-XXV, MIPE5.0, CellTiter-Glo, qHTS, dose response (AID 1347065).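 Further: cells exposed to compound for 48 hours before ATP readout.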 The settings on record: CellTiter-Glo ATP luminescence.
The nature of assay [3]: liver-stage malaria parasite load reduction – cell-based, known kinase inhibitor set, luminescence, hepatoma host viability (AID 624392; call rule not given here;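 further: infected cells incubated roughly two days before readout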). The settings on record: Plasmodium liver stage in hepatoma cells, luciferase luminescence, concentration not given here; liver cell % of control: measured here: host liver cell viability; parasite % of control: stronger effect = lower value.
Assay [4] in a line: compounds altering viability of human ES cells (AID 493140; call rule not given here;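 further: cells exposed to compounds for four days before counting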). To be noted: human embryonic stem cell survival screen; stronger effect = higher value.
In assay [5] the target is ATP-dependent translocase ABCB1 (Homo sapiens) (UniProt P08183). Nature of the assay: P-glycoprotein substrate transport blockade – cell-based (AID 377; in the data active means fluorescence slope change above about 50%). To be noted: MDR1-expressing cells, fluorescent substrate accumulation slope; stronger effect = higher value; concentration not given here.
Assay [6] is described as follows: growth inhibition, single agent or in combination, cell-based, chromothripsis tumors, cisplatin or BGB combos (AID 1671449; in the data active means inhibition above about 80%;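 further: cells exposed for 96 hours; 0% = vehicle DMSO and 100% = killing by high DMSO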). The settings on record: LFS_MB_P medulloblastoma cells.
The nature of assay [7]: growth inhibition, single agent and combos, cell-based, chromothripsis tumors, cisplatin or BGB combos (AID 1671450; in the data active means inhibition above about 80%;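 further: cells exposed to compound for four days; 0% = vehicle DMSO and 100% = cell killing by high DMSO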). The settings on record: HDN33 neuroblastoma cells, stronger effect = higher value.
A short description of assay [8]: growth inhibition, single agents and combos, LFS_MB_1R, cell-based, cisplatin or BGB combos, synergistic combos for chromothripsis tumors (AID 1671452; in the data active means inhibition above about 80%;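 further: cells exposed for 96 hours before readout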). The settings on record: LFS_MB_1R medulloblastoma cells, stronger effect = higher value.
The nature of assay [9]: growth inhibition, single agents and combos, HTB85, cell-based, BGB or cisplatin IC20 combos, synergistic combos for chromothripsis tumors (AID 1671453; in the data active means inhibition above about 80%;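 further: cells exposed for 96 hours before readout; 0% = vehicle DMSO and 100% = high DMSO killing control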). The settings on record: HTB85 osteosarcoma cells, drug combinations, stronger effect = higher value.
A short description of assay [10]: growth inhibition, single agents and combos, CRL2098, cell-based, BGB or cisplatin IC20 combos, synergistic combos for chromothripsis tumors (AID 1671454; in the data active means inhibition above about 80%;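 further: cells exposed for 96 h before readout; 0% = vehicle DMSO and 100% = killing by high DMSO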). The settings on record: CRL2098 osteosarcoma cells, drug combinations, stronger effect = higher value.
Assay [11] can be described thus: growth inhibition, single agents and combos, HD-MB03, cell-based, BGB or cisplatin IC20 combos, synergistic combos for chromothripsis tumors (AID 1671455; in the data active means inhibition above about 83%;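 further: 0% = vehicle DMSO and 100% = high DMSO as cytotoxic control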). To be noted: HD-MB03 medulloblastoma cells, stronger effect = higher value.
Assay [12] in a line: growth inhibition, single agents and combos, UWB1.289, cell-based, BGB or cisplatin combos, synergistic combos for chromothripsis tumors (AID 1671456; in the data active means inhibition above about 80%;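 further: cells exposed to compound for four days; 0% = vehicle DMSO and 100% = killing by high DMSO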). To be noted: UWB1.289 ovarian carcinoma cells, stronger effect = higher value.
The nature of assay [13]: growth inhibition, single agents and combos, LFS_MB_2R, cell-based, cisplatin combos, synergistic combos for chromothripsis tumors (AID 1671457; in the data active means inhibition above about 80%;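 further: cells exposed to compound for four days before readout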). The settings on record: LFS_MB_2R medulloblastoma cells, stronger effect = higher value.
Assay [14] in a line: growth inhibition, MDA-MB-436, cell-based, BGB or cisplatin combos, synergistic combos for chromothripsis tumors (AID 1671458; call rule not given here;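 further: cells exposed for 96 hours; 0% = vehicle DMSO and 100% = killing by high DMSO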). To be noted: MDA-MB-436 breast carcinoma growth inhibition, drug combinations, stronger effect = higher value.
The nature of assay [15]: UWB1.289_BRCA1 ovarian cancer growth, cell-based, BGB or cisplatin combinations (AID 1671459; in the data active means inhibition above about 80%). The settings on record: UWB1.289 BRCA1 ovarian carcinoma, drug combinations, stronger effect = higher value.
The nature of assay [16]: drug combination toxicity in non-malignant astrocytes – cell-based, BGB or cisplatin IC20 combos, cytotoxicity control for chromothriptic childhood tumor combination screen (AID 1671460; in the data active means inhibition above about 80%;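 further: cells exposed to compounds for 96 hours before viability readout; 0% = vehicle and 100% = killing control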). The settings on record: Human astrocytes, viability inhibition, drug combinations, at 0.5 µM, stronger effect = higher value.
Assay [17] is described as follows: BT084 cell growth, single and combined drugs, ICGC_MB145, cisplatin and BGB IC40 combos (AID 1671461; in the data active means inhibition above about 80%;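 further: cells exposed to drugs for 96 hours; 0% = vehicle DMSO and 100% = high DMSO full killing control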). To be noted: BT084 medulloblastoma cells, drug combinations, stronger effect = higher value.
Assay [18] is described as follows: RCMB18 cell growth, single agent and combined, cisplatin and BGB IC40 combos (AID 1671462; in the data active means inhibition above about 80%;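 further: cells exposed to compound for four days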). The settings on record: RCMB18 medulloblastoma cells, stronger effect = higher value.
Assay [19] in a line: CRL1545 cell growth, single agent and combined, cisplatin and BGB IC20 combos (AID 1671464; in the data active means inhibition above about 80%;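 further: cells exposed to compound for 96 hours before readout; 0% = vehicle DMSO and 100% = high DMSO killing control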). The settings on record: CRL1545 osteosarcoma cells, stronger effect = higher value.
Where [20] appears, read: measured here: combination with BGB IC40, at 0.05 µM.
The mark [21] stands for this setting: measured here: with BGB IC20 combination, at 0.5 µM.
[22] abbreviates: measured here: with cisplatin IC20 combination, at 0.5 µM.
[23] abbreviates: measured here: combination with cisplatin, at 0.5 µM.
[24] abbreviates: measured here: combination with cisplatin, at 5 µM.

Inconclusive results are not listed. The source made the active and inactive calls. Unless noted, cut-off not given; nearly all actives show AC50 up to about 26 µM.

ATP-dependent translocase ABCB1 (Homo sapiens), sequence (P08183 whole entry, looked up): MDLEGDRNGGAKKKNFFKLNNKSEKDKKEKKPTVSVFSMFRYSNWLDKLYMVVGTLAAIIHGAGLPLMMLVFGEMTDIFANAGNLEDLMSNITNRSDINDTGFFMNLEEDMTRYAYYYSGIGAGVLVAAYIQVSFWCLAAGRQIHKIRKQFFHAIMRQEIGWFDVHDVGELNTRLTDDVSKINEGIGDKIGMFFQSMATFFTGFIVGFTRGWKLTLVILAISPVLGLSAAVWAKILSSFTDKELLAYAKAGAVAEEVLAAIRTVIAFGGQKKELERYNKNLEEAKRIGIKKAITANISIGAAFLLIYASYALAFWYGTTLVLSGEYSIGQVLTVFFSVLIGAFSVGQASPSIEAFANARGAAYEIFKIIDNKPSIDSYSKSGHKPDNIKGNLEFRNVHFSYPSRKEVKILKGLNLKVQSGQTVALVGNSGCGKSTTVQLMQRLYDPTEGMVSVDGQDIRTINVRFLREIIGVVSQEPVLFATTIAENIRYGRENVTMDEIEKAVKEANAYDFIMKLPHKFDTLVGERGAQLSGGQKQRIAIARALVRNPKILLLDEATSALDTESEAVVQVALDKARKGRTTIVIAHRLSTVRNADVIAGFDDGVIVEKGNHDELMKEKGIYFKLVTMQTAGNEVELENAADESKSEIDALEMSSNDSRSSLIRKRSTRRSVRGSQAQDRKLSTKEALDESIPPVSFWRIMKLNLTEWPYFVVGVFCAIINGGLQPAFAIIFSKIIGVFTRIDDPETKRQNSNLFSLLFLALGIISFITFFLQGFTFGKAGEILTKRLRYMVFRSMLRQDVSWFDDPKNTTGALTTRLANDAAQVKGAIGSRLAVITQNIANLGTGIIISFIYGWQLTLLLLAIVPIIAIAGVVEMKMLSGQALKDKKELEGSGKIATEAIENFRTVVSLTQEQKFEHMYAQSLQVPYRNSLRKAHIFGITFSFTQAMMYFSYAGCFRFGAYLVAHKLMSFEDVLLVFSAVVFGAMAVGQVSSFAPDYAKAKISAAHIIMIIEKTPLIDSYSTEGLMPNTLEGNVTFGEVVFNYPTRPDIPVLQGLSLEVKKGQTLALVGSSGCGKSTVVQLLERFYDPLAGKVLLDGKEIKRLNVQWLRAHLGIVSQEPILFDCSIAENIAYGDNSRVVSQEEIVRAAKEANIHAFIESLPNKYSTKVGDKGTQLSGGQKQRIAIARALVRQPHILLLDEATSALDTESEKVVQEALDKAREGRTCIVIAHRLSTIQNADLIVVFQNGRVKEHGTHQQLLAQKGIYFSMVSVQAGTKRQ

Consider `Oc1ccc2ccccc2c1SSc1c(O)ccc2ccccc12`, for which the results for the concentration at half-maximal activity (AC50) in assay [1] and in assay [2] were 14.8 µM (active) and 11.8 µM (active), respectively.

`COc1cc2nccc(Oc3ccc(NC(=O)Nc4ccc(F)cc4F)c(F)c3)c2cc1OC`: the concentration at half-maximal activity (AC50) in assay [1] was 5.25 µM (active); in [2], 3.32 µM (active).

With `Cc1cc(NC(=O)Nc2ccc(N(C)C)cc2)c2cc(F)cc(F)c2n1`, the compound was called inactive in [1].

As to `CCOC(=O)C1=C(C)NC(=S)NC1c1cccc(O)c1` (stereo not drawn), the compound was called inactive in [1].

On to `CN1C(=O)C(Cc2c[nH]c3ccccc23)NC1=S` (stereo not drawn), for which the result in assay [1] and in assay [2] was inactive.

Regarding `O=C(O)c1ccc(-c2c[nH]c3ncc(-c4ccccc4)cc23)cc1C1CCCC1`, the liver cell % of control in [3] turned out to be 92%. Moreover, the parasite % of control in assay [3] is 0.113% (active). Moreover, the result in [1] and in assay [2] was inactive.

For `O=C1Nc2ccc(I)cc2/C1=C/c1cc(Br)c(O)c(Br)c1`, the survival in [4] is 109 (inactive). Also, the compound was called inactive in assay [1].

For the compound `CCCCC[C@H](O)/C=C/[C@H]1[C@H](O)CC(=O)[C@@H]1C/C=C\CCCC(=O)O`, the fluorescence slope change in [5] is 51% (active). Moreover, the survival in [4] is 66.5 (inactive). For the same compound, the outcome in assay [1] was inactive.

`Fc1ccc(Cl)cc1-c1nc(Nc2ccncc2)c2nccnc2n1`: the half-maximal activity concentration (AC50) in assay [1] is 23.5 µM (active).

For the compound `COc1cccc(-c2cc(=O)c3ccccc3o2)c1N`, the survival in [4] is 106 (inactive). For the same compound, the compound was classed as inactive in assay [1] and in assay [2].

On to `O=c1[nH]c(-c2ccc(C(F)(F)F)cc2)nc2c1CSCC2`, for which the call in assay [1] was inactive. Further, the inhibition in [6] (at 0.5 µM, stronger effect = higher value) was -18.1% (inactive); in assay [6] (measured here: combination with BGB IC20, at 0.005 µM), 0.844%; in assay [6] (measured here: combination with BGB IC40, at 0.005 µM), 12.4%; in assay [6] (setting [20]) it was -21.3%; in assay [6] (measured here: combination with cisplatin, at 0.5 µM, stronger effect = higher value), -36.1%; in [6] (measured here: combination with cisplatin, at 5 µM, stronger effect = higher value), -17.2%. In addition, the inhibition in [7] (BGB combo, at 5 µM) was 8.65%; in assay [7] (at 0.5 µM), -7.61% (inactive); in assay [7] (cisplatin combo, at 5 µM), 8.16%; in [7] (setting [21]) it was -5.54%; in [7] (setting [22]) it was -17.8%; in [7] (single agent, at 5 µM) it was 38.9%. The inhibition in [8] (at 0.5 µM) is -9.31% (inactive); in assay [8] (setting [20]), -26%; in assay [8] (setting [23]), -13.9%; in assay [8] (setting [24]), -59%; in assay [9] (at 0.5 µM) it was -23.5% (inactive); in [9] (measured here: with BGB IC20, at 0.5 µM), -23%. Further, the inhibition in assay [9] (measured here: with BGB IC20, at 5 µM) is -21.9%; in assay [9] (measured here: with cisplatin IC20, at 0.5 µM) it was -30.4%; in assay [9] (measured here: with cisplatin IC20, at 5 µM) it was -19.6%; in assay [9] (single agent, at 5 µM), 3.2%; in assay [10] (at 0.5 µM), -39.2% (inactive); in assay [10] (measured here: combination with BGB at IC20, at 0.5 µM), -20.7%. The inhibition in assay [10] (measured here: combination with cisplatin at IC20, at 0.5 µM) was -76.4%; in [11] (at 0.5 µM), -8.71% (inactive); in assay [11] (measured here: combo with BGB at IC20, at 0.5 µM), -15.3%; in assay [11] (measured here: combo with cisplatin at IC20, at 0.5 µM) it was -8.24%; in [12] (at 0.5 µM), -2.17% (inactive); in assay [12] (measured here: inhibition with BGB combination, at 0.05 µM), -13.9%. The inhibition in assay [12] (measured here: inhibition with cisplatin combination, at 0.05 µM) was -26.3%; in [13] (at 0.5 µM), -7.37% (inactive); in assay [13] (setting [23]), -7.07%; in assay [13] (setting [24]), -6.53%; in [14] (at 0.5 µM), -4.6% (inactive); in [14] (measured here: BGB combination, at 0.5 µM) it was -1.61%. Also, the inhibition in assay [14] (measured here: BGB combination, at 5 µM) was -2.42%; in [14] (measured here: cisplatin combination, at 0.5 µM) it was -18.2%; in [14] (measured here: cisplatin combination, at 5 µM) it was -5.9%; in assay [15] (BGB combination, concentration series, at 5 µM), -5.61%; in assay [15] (at 0.5 µM) it was 0.36% (inactive); in assay [15] (cisplatin combination, concentration series, at 5 µM) it was 7.32%. Also, the inhibition in assay [16] is -1.27% (inactive); in [16] (measured here: combo with BGB IC20) it was 0.645%; in assay [16] (measured here: combo with cisplatin IC20), -5.26%; in assay [17] (at 0.5 µM), -4.59% (inactive); in [17] (cisplatin combination, at 0.5 µM), -17.6%; in assay [17] (cisplatin combination, at 5 µM), -12.8%. In addition, the inhibition in assay [17] (measured here: BGB IC40 combination 0.05 uM, at 0.05 µM) was 7.96%; in [17] (single agent, at 5 µM), -20.3%; in assay [18] (at 0.5 µM), -18.1% (inactive); in [18] (cisplatin combo, at 5 µM) it was -47.8%; in assay [18] (measured here: BGB IC40 combination, at 0.05 µM) it was -24.5%; in assay [18] (setting [23]) it was -29.6%. Besides, the inhibition in [18] (single agent, at 5 µM) was 13.3%; in [19] (at 0.5 µM), -34.9% (inactive); in assay [19] (setting [21]), -20.3%; in assay [19] (setting [22]), -44.5%; in assay [19] (single agent, at 0.05 µM) it was -54.3%; in assay [19] (single agent, at 5 µM) it was -18.2%.

Consider `Oc1cc(O)cc(/C=C/c2ccc(O)c(O)c2)c1`, for which, in assay [4], the survival was 27.6 (inactive).

The term AC50 denotes the concentration giving half of the maximal activity seen. By inhibition is commonly meant the change of the read-out against control, counted positive when it falls.

These data come from PubChem BioAssay.
